PubChem BioAssay (NCATS)
Values without a mark were called inactive. Inconclusive results are not listed. Activity calls are given as the source filed them. Unless noted, calls come from the whole dose curve; as a rule, active = well fitted curve in either direction with a large enough effect (not every such curve was filed as active); inconclusive = small, poorly fitted or top-dose-only effect, or another doubt; inactive = flat fitted curve, though single readings scatter.

Columns and labels:
[1] = AP1 Signaling Pathway (AID 357); settings: ME-180 AP-1-bla reporter, EGF-induced, beta-lactamase ratio, 5 h; at 17.2 µM (top of the series) unless noted;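 note: ME-180 reporter cells stimulated with EGF at its EC50 level; % is set by controls: 0 for no effect and ±100 for the full control effect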
Outline: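 Cells are seeded overnight, exposed to compound titrations and an EC50 level of EGF for 5 hours at 37 °C, then loaded with CCF4 dye for 2.5 hours. Beta-lactamase activity under the AP-1 element is read as a blue/green ratio.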

[2] = NFAT Signaling Pathway (AID 444); settings: Jurkat NFAT-bla M1, carbachol, beta-lactamase ratio, 5 h; at 17.2 µM (top of the series) unless noted;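 note: carbachol stimulus at about its EC50 of 1 µM final; % is set by controls: 0 for no effect and ±100 for the full control effect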
Outline: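 Jurkat cells carrying an NFAT-driven β-lactamase reporter and co-transfected muscarinic M1 receptor were treated with compound plus carbachol (1 uM final, an EC50 level) for 5 h at 37 °C. CCF4 loading followed for 1 h at RT; 460/530 nm ratio gave %activity.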

[3] = Stat Signaling Pathway (AID 446); settings: ME-180 (cervical carcinoma) SIE beta-lactamase reporter, IL-6 stimulated, 5 h; at 17.2 µM (top of the series) unless noted;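 note: ME-180 cervical cancer cells given 40 pM IL-6 alongside compound; SIE-controlled beta-lactamase reporter measured as 460/530 nm FRET emission ratio; % is set by controls: 0 for no effect and ±100 for the full control effect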
Outline: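 Normalization used AC90 stimulation (300 pM IL-6) and AC90 inhibition (125 nM pan-JAK inhibitor at 40 pM IL-6). The underlying signal is SIE-driven beta-lactamase in ME-180 cells after 5 h IL-6 exposure with compound.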

[4] = biological target: Glucocorticoid receptor (Homo sapiens) (UniProt P04150); assay: GR-GFP Redistribution (AID 450;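 active = compounds whose dose series gives a full or clear partial fitted curve of increased nuclear translocation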; note: potency is the fitted concentration of half-maximal effect)
Glucocorticoid receptor (Homo sapiens), sequence (P04150 whole entry, looked up): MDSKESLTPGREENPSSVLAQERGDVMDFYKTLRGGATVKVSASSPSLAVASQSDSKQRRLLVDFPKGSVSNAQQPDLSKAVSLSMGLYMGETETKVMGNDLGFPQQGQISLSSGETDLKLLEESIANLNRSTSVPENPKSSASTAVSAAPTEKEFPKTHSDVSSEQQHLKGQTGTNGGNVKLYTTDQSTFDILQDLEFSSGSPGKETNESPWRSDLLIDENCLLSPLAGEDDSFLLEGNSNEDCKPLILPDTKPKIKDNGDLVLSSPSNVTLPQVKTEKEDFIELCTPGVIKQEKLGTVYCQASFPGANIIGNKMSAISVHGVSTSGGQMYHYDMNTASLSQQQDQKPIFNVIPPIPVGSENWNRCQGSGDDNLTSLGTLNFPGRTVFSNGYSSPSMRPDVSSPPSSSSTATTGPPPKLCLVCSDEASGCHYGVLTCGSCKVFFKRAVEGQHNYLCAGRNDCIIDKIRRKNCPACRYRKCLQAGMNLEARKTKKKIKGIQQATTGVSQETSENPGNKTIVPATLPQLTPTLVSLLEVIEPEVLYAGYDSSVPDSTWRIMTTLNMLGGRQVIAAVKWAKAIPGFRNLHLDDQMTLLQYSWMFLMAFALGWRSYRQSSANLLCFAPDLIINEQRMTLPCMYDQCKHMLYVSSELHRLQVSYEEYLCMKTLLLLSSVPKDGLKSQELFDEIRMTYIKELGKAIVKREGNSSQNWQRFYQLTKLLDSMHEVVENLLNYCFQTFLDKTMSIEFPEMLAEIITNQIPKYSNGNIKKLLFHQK

Structure (SMILES)	activity change, negative = inhibition [1]	activity change, negative = inhibition [2]	activity, negative = inhibition [3]	Potency [4]
Clc1cccc(-c2nn3c(COc4ccccc4)nnc3s2)c1	6.46%	-0.831%	17.5%	> 20.6 µM
Cc1ccccc1OCC(O)Cn1c(N2CCN(c3ccccc3)CC2)nc2c1c(=O)[nH]c(=O)n2C (stereo not drawn)	14.4%	-4.3%	-10.5%	> 20.6 µM
COc1cc(C2NC(=O)NC(C)=C2C(=O)Nc2cccc(C)c2C)cc(OC)c1OC (stereo not drawn)	2.82%	10.2%	-2.31%	> 20.6 µM
Cn1c(=O)c2c(nc(NCc3ccc4c(c3)OCO4)n2Cc2ccc(F)cc2)n(C)c1=O	-26%	-10.4%	-22%	> 20.6 µM
CC1(C)Cc2c(sc3c2C(=O)N(c2ccccc2)C2=NCCCN23)CO1	9.3%	-14.6%	5.74%	> 20.6 µM
COc1ccccc1N1CCN(CCOc2c(OC)cccc2OC)CC1	12.4%	12.8%	2.04%	> 20.6 µM
CCC1CC2(C)NC(=O)c3c(sc4c3CC(C)(C)OC4)N2C1=O (stereo not drawn)	-7.1%	-20.5%	-10.3%	> 20.6 µM
CCOC(=O)c1c(C)n(C)c2ccc(OC)c(NC(=O)CN3CCC4(CC3)OCCO4)c12	-3.92%	1.31%	3.03%	> 20.6 µM
CCOC(=O)CC(=O)CSc1nnc2sc3ccccc3n12	6.11%	-0.0909%	7.94%	> 20.6 µM
Cc1cc(C)cc(-n2c3nc4ccccc4nc3c3c(=O)n(Cc4ccco4)cnc32)c1	8.24%	-18.2%	-16.9%	> 20.6 µM
CCN(CC)CCN1C(=O)C(=O)/C(=C(/O)c2ccc(OC(C)C)cc2)C1c1ccncc1 (stereo not drawn)	-12%	0.331%	-2.31%	> 20.6 µM
CC(NC(=O)OCc1ccccc1)C(=O)OCN1C(=O)c2ccccc2C1=O (stereo not drawn)	-1.4%	-16.6%	13.6%	> 20.6 µM
CC1(C)Cc2c(sc3ncn4nc(-c5ccco5)nc4c23)CO1	-5.24%	8.04%	-2.67%	> 20.6 µM
CN1CCN(c2ncnc3c2[nH]c2ccc(F)cc23)CC1	7.75%	-5.03%	11.7%	> 20.6 µM
C=CCOc1ccc(/C(O)=C2/C(=O)C(=O)N(CCCN3CCOCC3)C2c2ccccc2)cc1 (stereo not drawn)	-4.92%	12.9%	-5.01%	> 20.6 µM
CC(=O)c1c(C)c2c(n1CCN(C)C)CCCC2	123% [activator] (active)	-7.5%	9.43%	> 20.6 µM
CCn1nnc(C(=O)O)c1C(=O)O	3.44%	3.87%	1.11%	> 20.6 µM
